Potency, outcome and max activation data for twelve compounds are collected here from PubChem BioAssay (Tox21).

The target in assay [1] is Progesterone receptor (Homo sapiens) (UniProt P06401). Briefly: qHTS assay to identify small molecule antagonists of the progesterone receptor (PR) signaling pathway (AID 1346795; active = well fitted inhibition curve with a large enough effect in the signal ratio in the repeat runs, not every such curve was filed as active; the % refers to the signal ratio; note: potency is the fitted concentration of half-maximal effect). A digest of the protocol:
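HEK293T PR-UAS-bla reporter cells in charcoal-stripped serum (2%) received compound after a 6 hr settling period, followed by R5020 agonist at 1 nM final; 16 hr incubation preceded the FRET substrate step and fluorescence measurement.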

A short description of assay [2]: qHTS assay to identify small molecule antagonists of the progesterone receptor (PR) signaling pathway - cell viability counter screen (AID 1346798). Note: nearly all actives have a fitted effect of over 50% in size. Note: potency is the fitted concentration of half-maximal effect. A digest of the protocol: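 Same-well multiplex: after 16 hr at 37C with compound and R5020 stimulation, HEK293T cells carrying a UAS-bla reporter received LiveBLAzer substrate (2 hr RT), then CellTiter-Glo (30 min RT) for luminescent viability.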
(In general: qHTS replaces the single test concentration by a dilution series.)

A short description of assay [3]: qHTS assay to identify small molecule antagonists of the TGF-beta/Smad signaling pathway - cell viability counter screen (AID 1346824). Note: nearly all actives have a fitted effect of over 50% in size. Put shortly:
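Cytotoxicity counter-screen run in the same wells as the beta-lactamase Smad reporter read: CellTiter-Glo luminescence after 30 min at room temperature. HEK 293T SBE-bla cells had 5 hr compound exposure at 37 C with TGF-beta1 (0.25 ng/mL stock).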

The nature of assay [4]: qHTS assay to identify small molecule agonists of the TGF-beta/Smad signaling pathway - cell viability counter screen (AID 1346829). Note: top concentration of the series differs between compounds; nearly all actives have a fitted effect of over 45% in size. A digest of the protocol: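 Tox21 qHTS format: SBE-bla HEK 293T cells treated with DMSO-dissolved compounds for 5 hr; CellTiter-Glo luminescence after 30 min at room temperature.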
Assay [5] in a line: qHTS assay to identify small molecule agonists of the TGF-beta/Smad signaling pathway (AID 1346859; active = well fitted activation curve with a large enough effect in the signal ratio in the repeat runs, not every such curve was filed as active; the % refers to the signal ratio; note: series mostly up to about 77 µM). Put shortly:
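Smad-responsive beta-lactamase reporter cells (HEK 293T) received compounds from DMSO stocks after overnight attachment, were incubated 5 hr, then treated 2 hr with FRET substrate before dual-emission fluorescence measurement (405 nm excitation).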

Assay [6] concerns the target Thyrotropin-releasing hormone receptor (Homo sapiens) (UniProt P34981). Briefly: qHTS assay to identify small molecule antagonists of the thyrotropin-releasing hormone receptor (TRHR) signaling pathway (AID 1346877; active = well fitted inhibition curve with a large enough effect in the repeat runs, not every such curve was filed as active; note: series mostly up to about 51 µM). Put shortly: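 Intracellular calcium fluorescence, read kinetically every second over 3 min, reports TRH-evoked signalling in HEK293 cells carrying TRHR. Test compounds were added 5 min ahead of a 1 nM TRH challenge.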

Assay [7] shares this target. Description: qHTS assay to identify small molecule agonists of the thyrotropin-releasing hormone receptor (TRHR) signaling pathway (AID 1346891; calls by dose curve;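 note: HEK293 cells expressing TRHR with calcium dye readout; series mostly up to about 58 µM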). Put shortly:
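Agonist-mode calcium mobilisation screen: TRHR-transfected HEK293 cells cultured overnight (18 h), dye-loaded for 2 h at 37 °C, exposed to compounds, and monitored by fluorescence for 3 min.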

Assay [8] is described as follows: Caspase-3/7 induction in HepG2 cells by small molecules, qHTS assay (AID 1346978). Note: nearly all actives have a fitted effect of over 15% in size. Put shortly: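 Caspase-3/7 induction was measured by Caspase-Glo 3/7 luminescence (30 min, room temperature) after a 17 hr compound exposure of wild-type HepG2 cells seeded at 2,000 per well and pre-incubated 5 hr.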
Assay [9] is described as follows: Caspase-3/7 induction in HepG2 cells by small molecules, qHTS cell viability counter screen (AID 1346981). Note: nearly all actives have a fitted effect of over 30% in size. Note: potency is the fitted concentration of half-maximal effect. Put shortly: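 HepG2, WT, 2,000 cells/well; 5 hr pre-incubation 37 C/5% CO2; compound pin-transferred from DMSO; 16 hr exposure; CellTiter-Fluor, 1 hr; fluorescence read.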
In assay [10] the target is Cytochrome P450 2D6 (Homo sapiens) (UniProt P10635). Briefly: Cytochrome P450 Family 2 Subfamily D Member 6 (CYP2D6) small molecule antagonists: luciferase reporter qHTS assay (AID 1671196). Note: nearly all actives have a fitted effect of over 50% in size. Note: potency is the fitted concentration of half-maximal effect. Put shortly:
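Read-out is luminescence from luciferin formed by CYP2D6 turnover of a proluciferin substrate, recorded as relative luminescence units. Reactions ran 1 h at room temperature after NADPH regeneration solution was added.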
On the technique in general: A reporter such as luciferase makes a cellular process visible.

A short description of assay [11]: qHTS assay to identify small molecule agonists of the progesterone receptor (PR) signaling pathway - cell viability counter screen (AID 1346799; calls by dose curve; note: nearly all actives have a fitted effect of over 45% in size; note: potency is the fitted concentration of half-maximal effect). Put shortly: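 Counter screen for cytotoxicity: compound-treated PR-UAS-bla HEK293T cells (16 hr, 37C, 5% CO2) were assayed with CellTiter-Glo, luminescence measured after 30 min at room temperature.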
A short description of assay [12]: Human pregnane X receptor (PXR) small molecule agonists, qHTS cell viability counter screen (AID 1346977). Note: nearly all actives have a fitted effect of over 50% in size. Note: potency is the fitted concentration of half-maximal effect. A digest of the protocol: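 Measures live-cell protease fluorescence (CellTiter-Fluor) in PXR-Luc HepG2 cells treated 24hr with compounds at 37C. Cells had 5hr to attach before pin transfer of DMSO solutions.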
The nature of assay [13]: Caspase-3/7 induction in CHO-K1 cells by small molecules, qHTS cell viability counter screen (AID 1346979). Note: nearly all actives have a fitted effect of over 35% in size. Note: potency is the fitted concentration of half-maximal effect. A digest of the protocol:
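In the same wells as the caspase read, viability of compound-treated wild-type CHO-K1 cells was assessed using CellTiter-Fluor, added after 16hr at 37C and measured by fluorescence following 1hr further incubation.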

Assay [14] is described as follows: Caspase-3/7 induction in CHO-K1 cells by small molecules, qHTS assay (AID 1346980). Note: nearly all actives have a fitted effect of over 15% in size. A digest of the protocol:
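Luminescent Caspase-Glo 3/7 read (30min, room temperature) quantified apoptosis induction. Cells were wild-type CHO-K1, treated with compound for 17hr at 37 C and 5% CO2.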

The target of assay [15] is Nuclear receptor subfamily 1 group I member 2 (Rattus norvegicus) (UniProt Q9R1A7). Briefly: Rat pregnane X receptor (rPXR) activation by small molecules, qHTS assay (AID 1346983). Note: nearly all actives have a fitted effect of over 20% in size. The following applies: rPXR luciferase reporter cells, One-Glo luminescence, 24 h; max activation: stronger effect = higher value. A digest of the protocol:
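Luminescent readout (One-Glo luciferase, 30 min room temperature) followed 24 hr compound treatment at 37 C of rPXR cells plated 2,000 per well and preincubated 5hr; qHTS format with compounds delivered in DMSO.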

Assay [16] deals with Nuclear receptor subfamily 1 group I member 2 (Homo sapiens) (UniProt O75469). Briefly: CYP3A4 induction through human pregnane X receptor (PXR) by small molecules, qHTS assay (AID 1346984). Note: nearly all actives have a fitted effect of over 40% in size. Put shortly: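 Luminescence readout: luciferase signal after One-Glo (30 min, room temperature), following 3 h at 37C with 3uM final Luciferin-IPA P450 substrate. Cells were DPX-2 (HepG2, PXR/CYP3A4-luc co-transfected) dosed for 24 h.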

The target is the same in assay [17]. Description: Human pregnane X receptor (PXR) activation by small molecules, qHTS assay (AID 1346985). Note: nearly all actives have a fitted effect of over 40% in size. A digest of the protocol:
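DPX-2 cells (HepG2 co-transfected with a PXR response element and a CYP3A4-promoter luciferase construct) were seeded at 2,000 per well, rested 5 hr at 37C, then exposed to DMSO-dissolved compounds for 24 hr. Activation was read as luciferase luminescence.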

The target of assay [18] is Progesterone receptor (Homo sapiens) (UniProt P06401). Briefly: qHTS assay to identify small molecule agonists of the progesterone receptor (PR) signaling pathway (AID 1346784; calls by dose curve; note: nearly all actives have a fitted effect of over 30% in size). A digest of the protocol:
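Agonist mode, quantitative HTS format in a HEK 293T line expressing a UAS-controlled beta-lactamase reporter; 16 hr compound exposure at 37C in 2% charcoal-stripped FBS, then LiveBLAzer B/G FRET fluorescence.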

Assay [19] deals with Nuclear receptor subfamily 1 group I member 2 (Homo sapiens) (UniProt O75469). Briefly: Human pregnane X receptor (PXR) small molecule agonists, qHTS assay (AID 1346982). Note: nearly all actives have a fitted effect of over 35% in size. Note: potency is the fitted concentration of half-maximal effect. A digest of the protocol:
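Luciferase signal from ONE-Glo (30 min, room temperature) measured activation of hPXR-driven CYP3A4 reporter expression in PXR-Luc HepG2 cells treated with compounds for 24 hr at 37 C.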

Each structure is given as a SMILES string. Unmarked numbers belong to inactive results. Inconclusive results are not listed. Active and inactive are the calls of the source. Unless noted, calls come from the whole dose curve; as a rule, active = well fitted curve in the direction sought with a large enough effect in the repeat runs; inconclusive = weak or mixed curves; inactive = no such curve, though single readings can be large; an effect the other way counts as inactive or inconclusive.
% is set by controls: 0 for no effect and ±100 for the full control effect.

Sequence of Cytochrome P450 2D6 (Homo sapiens) (P10635 whole entry, looked up): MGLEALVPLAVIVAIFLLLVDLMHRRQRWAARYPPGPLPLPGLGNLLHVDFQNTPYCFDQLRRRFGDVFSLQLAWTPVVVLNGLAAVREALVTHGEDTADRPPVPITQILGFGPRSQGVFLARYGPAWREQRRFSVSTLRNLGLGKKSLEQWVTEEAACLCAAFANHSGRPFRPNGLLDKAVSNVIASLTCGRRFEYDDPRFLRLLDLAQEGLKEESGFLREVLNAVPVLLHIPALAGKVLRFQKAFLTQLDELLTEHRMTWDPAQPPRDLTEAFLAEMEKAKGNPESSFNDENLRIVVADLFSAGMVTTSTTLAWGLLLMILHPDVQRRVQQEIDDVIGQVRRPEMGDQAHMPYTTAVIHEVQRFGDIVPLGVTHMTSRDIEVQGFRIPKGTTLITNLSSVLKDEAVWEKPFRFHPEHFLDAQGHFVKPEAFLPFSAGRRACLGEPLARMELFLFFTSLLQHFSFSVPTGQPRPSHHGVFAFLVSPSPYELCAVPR
Sequence of Nuclear receptor subfamily 1 group I member 2 (Homo sapiens) (O75469 whole entry, looked up): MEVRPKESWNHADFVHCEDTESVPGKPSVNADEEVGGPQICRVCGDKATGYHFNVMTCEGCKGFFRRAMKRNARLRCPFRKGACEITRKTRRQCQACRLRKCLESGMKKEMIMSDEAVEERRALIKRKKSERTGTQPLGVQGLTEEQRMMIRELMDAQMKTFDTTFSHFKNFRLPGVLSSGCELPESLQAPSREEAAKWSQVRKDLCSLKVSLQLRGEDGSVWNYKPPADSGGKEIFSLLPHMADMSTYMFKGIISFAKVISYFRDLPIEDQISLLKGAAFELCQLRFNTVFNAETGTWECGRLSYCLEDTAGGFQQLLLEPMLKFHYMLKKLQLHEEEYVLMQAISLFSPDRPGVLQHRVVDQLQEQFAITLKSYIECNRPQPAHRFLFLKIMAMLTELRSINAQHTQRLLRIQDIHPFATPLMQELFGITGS
Sequence of Thyrotropin-releasing hormone receptor (Homo sapiens) (P34981 whole entry, looked up): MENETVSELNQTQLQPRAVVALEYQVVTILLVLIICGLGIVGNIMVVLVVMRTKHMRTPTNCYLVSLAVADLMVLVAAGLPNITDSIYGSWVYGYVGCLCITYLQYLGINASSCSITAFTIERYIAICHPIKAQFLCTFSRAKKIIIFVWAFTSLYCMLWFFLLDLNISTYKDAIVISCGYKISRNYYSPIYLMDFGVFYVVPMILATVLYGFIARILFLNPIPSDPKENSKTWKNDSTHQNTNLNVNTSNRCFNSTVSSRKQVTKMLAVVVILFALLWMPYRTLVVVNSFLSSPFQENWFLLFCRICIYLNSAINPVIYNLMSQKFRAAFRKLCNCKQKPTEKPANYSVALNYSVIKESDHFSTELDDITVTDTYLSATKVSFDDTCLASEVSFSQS
Sequence of Progesterone receptor (Homo sapiens) (P06401 whole entry, looked up): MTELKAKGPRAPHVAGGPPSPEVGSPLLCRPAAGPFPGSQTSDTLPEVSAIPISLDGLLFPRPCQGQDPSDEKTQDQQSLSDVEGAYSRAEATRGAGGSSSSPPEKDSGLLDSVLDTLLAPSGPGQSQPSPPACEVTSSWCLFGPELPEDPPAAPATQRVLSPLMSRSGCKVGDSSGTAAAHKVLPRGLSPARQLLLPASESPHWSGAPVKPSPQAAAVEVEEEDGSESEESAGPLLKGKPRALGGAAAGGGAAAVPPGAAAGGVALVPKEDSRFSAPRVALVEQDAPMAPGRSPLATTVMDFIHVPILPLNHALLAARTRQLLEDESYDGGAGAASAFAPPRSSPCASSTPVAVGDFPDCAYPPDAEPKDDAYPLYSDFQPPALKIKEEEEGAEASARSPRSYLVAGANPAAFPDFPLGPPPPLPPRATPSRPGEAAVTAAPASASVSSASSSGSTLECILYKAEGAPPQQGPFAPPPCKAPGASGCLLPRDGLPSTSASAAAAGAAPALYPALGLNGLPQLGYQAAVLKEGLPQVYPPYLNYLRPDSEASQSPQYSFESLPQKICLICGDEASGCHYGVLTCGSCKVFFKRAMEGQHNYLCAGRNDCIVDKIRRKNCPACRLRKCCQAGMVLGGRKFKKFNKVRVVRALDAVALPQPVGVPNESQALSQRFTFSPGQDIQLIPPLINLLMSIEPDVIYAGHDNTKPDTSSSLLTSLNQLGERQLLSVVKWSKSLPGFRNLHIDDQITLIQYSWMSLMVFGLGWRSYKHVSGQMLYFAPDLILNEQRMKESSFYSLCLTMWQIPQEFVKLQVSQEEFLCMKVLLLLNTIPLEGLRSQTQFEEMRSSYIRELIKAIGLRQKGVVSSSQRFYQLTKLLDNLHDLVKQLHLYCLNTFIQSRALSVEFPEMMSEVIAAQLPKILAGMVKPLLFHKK
Sequence of Nuclear receptor subfamily 1 group I member 2 (Rattus norvegicus) (Q9R1A7 whole entry, looked up): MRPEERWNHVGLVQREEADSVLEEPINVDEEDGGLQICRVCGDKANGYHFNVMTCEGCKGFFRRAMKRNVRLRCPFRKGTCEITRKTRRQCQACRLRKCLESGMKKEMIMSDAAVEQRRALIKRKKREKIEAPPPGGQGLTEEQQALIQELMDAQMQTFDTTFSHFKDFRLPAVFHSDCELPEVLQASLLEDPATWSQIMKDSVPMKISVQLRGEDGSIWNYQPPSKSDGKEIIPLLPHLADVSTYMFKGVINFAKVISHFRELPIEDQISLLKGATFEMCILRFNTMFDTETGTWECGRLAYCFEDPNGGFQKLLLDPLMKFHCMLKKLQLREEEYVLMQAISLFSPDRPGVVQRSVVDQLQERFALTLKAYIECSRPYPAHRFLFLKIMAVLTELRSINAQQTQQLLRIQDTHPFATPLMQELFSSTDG

Take `O=C=Nc1cccc(C(F)(F)F)c1`: the Potency entry in assay [1], in [2], in assay [3], in assay [4], in assay [5] and in assay [7] was “inactive” each time. Besides, the Potency entry in assay [8], in [9] and in assay [10] was “inactive” each time. In addition, in [6], the compound was classed as inactive.
Regarding `CCN(CC)CCNC(=O)COc1ccc(OC)cc1`, the Potency result in assay [2], in [11], in assay [3], in [4], in assay [5] and in assay [7] was “inactive” throughout. Besides, the Potency result in assay [12], in assay [8], in assay [13], in assay [14], in [9] and in [16] was “inactive” throughout. Besides, the Potency entry in assay [17] is “inactive”. Besides, the compound was classed as inactive in [6]. Moreover, the max activation in assay [15] was 6.52%. In [10], the Potency was 13.8 µM (active).
Take `O=c1c(O)c(-c2ccc(O)cc2)oc2cc(O)cc(O)c12`: the Potency entry in assay [18], in assay [3], in assay [4], in assay [8] and in assay [14] was “inactive” throughout. Further, the Potency in assay [1] was 5.19 µM (active); in assay [13], 60.9 µM (active); in [9], 60.9 µM (active).
Take `Nc1nnc(-c2ccc([N+](=O)[O-])o2)o1`: the Potency result in [18], in assay [3], in [4], in assay [8], in [14] and in assay [19] was “inactive” throughout. Further, the Potency in assay [12] is 27.3 µM (active); in assay [13] it was 54.5 µM (active); in [9], 68.6 µM (active); in [10] it was 39.9 µM (active).
With `O=C=Nc1ccc(Cl)c(Cl)c1`, the Potency result in assay [18], in assay [3], in [4], in assay [12], in assay [8] and in [13] was “inactive” throughout. In addition, the Potency entry in assay [14], in [9] and in assay [10] was “inactive” in each case. Also, the Potency in [11] was 23.9 µM (active); in assay [19], 26.9 µM (active).
For `Cc1cccc(N(C)C(=S)Oc2ccc3c(c2)CCC3)c1`, the Potency result in assay [18], in [11], in [3], in [4], in assay [5] and in assay [8] was “inactive” each time. Besides, the Potency entry in assay [14], in assay [9] and in assay [10] was “inactive” throughout. Moreover, the Potency in [1] was 11.9 µM (active); in assay [19], 10.6 µM (active).
For `CCC1(CO)COCOC1`, the Potency entry in assay [18], in assay [11], in [3], in assay [4], in assay [5] and in assay [7] was “inactive” throughout. Also, the Potency result in assay [12], in assay [8], in assay [13], in assay [14], in assay [9] and in [19] was “inactive” throughout. Moreover, the Potency entry in assay [10] was “inactive”. Further, the result in assay [6] was inactive.
With `COC(=O)[C@H]1[C@H]2C[C@@H]3c4[nH]c5cc(OC)ccc5c4CCN3C[C@H]2C[C@@H](OC(=O)/C=C/c2ccc(O)c(OC)c2)[C@@H]1OC`, the Potency entry in [18], in assay [1], in assay [3], in [4], in assay [7] and in assay [8] was “inactive” throughout. Further, the Potency entry in assay [14] and in [10] was “inactive” in each case. Besides, the outcome in [6] was inactive. Moreover, the results for the Potency in assay [12], in assay [13] and in assay [19] were 23.7 µM (active), 26.6 µM (active) and 11.9 µM (active), respectively.
Turning to `CCCCCCCCC(CCCCCC)C(=O)O` (centres undefined), the Potency entry in assay [18], in [3], in assay [4], in [5], in assay [7] and in assay [12] was “inactive” throughout. In addition, the Potency entry in [8], in [13], in assay [14] and in assay [9] was “inactive” throughout. The outcome in assay [6] was inactive.
With `CCCCN1CCCC1C(=O)Nc1c(C)cc(C)cc1C` (centres undefined), the Potency entry in assay [18], in [2], in assay [11], in [3], in assay [4] and in assay [5] was “inactive” each time. Besides, the Potency result in assay [7], in assay [12], in [8], in assay [13], in [14] and in assay [9] was “inactive” throughout. Moreover, the compound was classed as inactive in [6]. The Potency in assay [10] is 3.09 µM (active).
Take `CC(C)=CCC/C(C)=C/CC/C(C)=C/C(=O)OCC(=O)[C@@]1(O)CC[C@H]2[C@@H]3CCC4=CC(=O)C=C[C@]4(C)[C@H]3[C@@H](O)C[C@@]21C`: the Potency result in assay [18], in [4], in assay [5], in assay [7], in [12] and in [8] was “inactive” throughout. For the same compound, the Potency result in assay [14] was “inactive”. For the same compound, the result in [6] was inactive. In addition, the Potency is 18.8 µM (active) in assay [13] and 1.88 µM (active) in assay [19].
On to `OCCN1CCN(CCCN2c3ccccc3Sc3ccc(Cl)cc32)CC1`, for which the Potency in assay [2] is 23.7 µM (active); in assay [11], 13.3 µM (active); in assay [12] it was 29.8 µM (active); in [13], 29.8 µM (active); in assay [19], 10.6 µM (active). The Potency entry in [3], in [4], in assay [5], in assay [7] and in [17] was “inactive” in each case. For the same compound, the compound was called inactive in [6]. Moreover, in [15], the max activation was 5.45%.
